Screening results from PubChem BioAssay.
Most compounds without a hit are left out; they make up all but 10% or so of the library.
PNC inhibitor = perinucleolar compartment assembly inhibition. 140,000 tested, 3.1% active. AID 2417. PC3M PTB-GFP, PNC prevalence imaging, 16 h; active compounds read low. activity change (PNC), negative = inhibition, % at 10 µM;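 active = readout at or below -70, meaning at least 70% loss of cells showing the perinucleolar compartment, a nuclear body marking cancer cells; inconclusive = readout between -30 and a set limit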;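 also: plate controls were DMSO wells for no effect and camptothecin positive control wells for full effect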
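Compounds are pinned in duplicate onto adhered PC3M cells stably expressing GFP-tagged PTB and incubated 16 h at 37 C. Cells are then fixed, nuclei stained with Hoechst, and PNC-positive cells counted.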
HPGD block = inhibitors of human 15-hydroxyprostaglandin dehydrogenase (HPGD) | P15428 | purified HPGD, NADH fluorescence kinetic, PGE2 substrate | Potency, µM, for the others: top-dose activity change, negative = inhibition, usual class: inhibitors | 150,000 tested, 4.3% active | AID 894; also: potency is read from the fitted curve at half-maximal effect
Target sequence (P15428 whole entry, looked up): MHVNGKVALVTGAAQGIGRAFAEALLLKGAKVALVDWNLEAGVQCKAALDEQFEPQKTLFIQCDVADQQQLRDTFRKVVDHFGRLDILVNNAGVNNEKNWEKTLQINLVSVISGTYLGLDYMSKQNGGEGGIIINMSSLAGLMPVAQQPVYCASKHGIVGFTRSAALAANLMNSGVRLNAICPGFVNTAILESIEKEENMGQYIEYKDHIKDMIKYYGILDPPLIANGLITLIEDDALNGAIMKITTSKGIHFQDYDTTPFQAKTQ
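NADH formation kinetics: reaction with 30 uM PGE2 and 1 mM NAD+ (final), 20 nM enzyme, Tris-HCl pH 8 with Tween 20, after 15 min compound preincubation at room temperature. Fluorescence change, last versus first of five reads.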
ALOX12 inhib = 12-hLO (ALOX12) enzyme inhibition; 150,000 tested, 0.12% active; purified 12-hLO, xylenol orange hydroperoxide absorbance; P18054; AID 1452; Potency, µM (series often up to 57.1 µM), without a hit: at the highest dose activity change, negative = inhibition, usual class: inhibitors; active = well fitted inhibition curve with a large enough effect; inconclusive = small, poorly fitted or top-dose-only effect; also: potency is read from the fitted curve at half-maximal effect; nearly all actives have a fitted effect of over 55% in size
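Hydroperoxide output read as Fe(III)-xylenol orange absorbance, 573-to-405 nm ratio, after 30 min reaction with 40 uM arachidonic acid. Enzyme: 150 nM purified human 12hLO, 15 min compound preincubation; 25 mM Hepes pH 7.0, room temperature.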
ALDH1A1 block = blocks purified human ALDH1A1 activity; Purified ALDH1A1, NADH fluorescence, propionaldehyde substrate; Potency, µM (highest dose often 75.3 µM), without a hit: at the highest dose activity, negative = inhibition, actives largely listed as inhibitors; 220,000 tested, 7.3% active;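 also: potency is read from the fitted curve at half-maximal effect; plate controls were no enzyme wells and a reference inhibitor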
Lamin A splicing = LMNA splicing modulation | HeLa LMNA splicing GFP/RFP minigene ratio, 48 h | Potency, µM (titrated, usually from 46.1 µM), for inactives: at the highest dose ratio change, negative = inhibition, usual class: inhibitors | 200,000 tested, 0.01% active | AID 1487; active = well fitted inhibition curve with a large enough effect in the signal ratio, with a control signal flat, not every such curve was filed as active; inconclusive = small, poorly fitted or top-dose-only effect, or effect the other way, or a change in a side signal; the % refers to the signal ratio; also: potency is read from the fitted curve at half-maximal effect
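Read-out is the ratio of GFP to DsRed2 object intensity, acquired by 488 nm laser-scanning cytometry on HeLa lamin A-EGFP minigene reporter cells. Compound incubation 48 hrs at 37 °C in Opti-MEM with 2% FBS; DMSO 0.5% final.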
* = called active by the depositor; u = inconclusive; x = no result shown; [ ] = remark or other dose. Unless noted, calls follow the shape of the dose curve; as a rule, active = well fitted inhibition curve with a large enough effect (not every such curve was filed as active); inconclusive = small, poorly fitted or top-dose-only effect, or another doubt; inactive = no such curve, though single readings can be large or run the other way. Unless noted, % is scaled to controls: 0 for no effect and ±100 for the full control effect.

SMILES	PNC inhibitor	HPGD block	ALOX12 inhib	ALDH1A1 block	Lamin A splicing
O=C(NCCc1c[nH]c2ccccc12)c1cc2sccc2n1Cc1ccccc1	-8	-20%	-15%	u	-14%
O=C(Nc1ccccc1)Nc1nnc(CSCc2ccccc2Cl)s1	-88*	-3%	-3%	4%	u
CCOc1cc([N+](=O)[O-])cc(/C=C2/NC(=O)N(Cc3ccccc3F)C2=O)c1O	x	x	x	2.2µM*	x
CCN1C(=O)C(CC(=O)Nc2ccc(C)cc2C)Nc2cc(S(=O)(=O)N(C)C)ccc21 (stereo not drawn)	x	x	x	28µM*	x
Cc1ccc(Cl)cc1N1CCN(C(=O)CCS(=O)(=O)c2cccc3nonc23)CC1	u	-7%	-4%	22µM*	u
O=C(OCC(=O)N1CCN(c2ccccc2)CC1)c1ccc2ccccc2n1	3	-7%	-1%	8.9µM*	2%
c1csc(C(c2nnnn2C2CCCCC2)N2CCCC3(CCCCC3)C2)c1 (stereo not drawn)	u	-13%	2%	7.9µM*	3%
O=C1CCC=C1[C@@H](O)CCc1ccccc1	x	x	x	8%[13.5 µM]	x
CCOC(=O)CSc1nnc(CNC(=O)c2ccc(S(=O)(=O)N3CCOCC3)cc2)n1C	x	x	x	4%	x
CCN(CC)S(=O)(=O)c1ccc2oc(SCC3CN=C(c4ccc(OC)cc4)S3)nc2c1 (stereo not drawn)	24	14µM*	-4%	22µM*	u
CC(=O)N1CCC2(CCCN(C(=O)Nc3cccc(F)c3)C2)CC1	x	-3%	-4%	7%	x
c1ccc(-n2nnnc2SCCCSc2nc3ccccc3s2)cc1	-14	11µM*	4%	1.3µM*	7%
Cc1[nH]c2ccccc2c1Cc1nnc(SCCC#N)o1	-100*	-16%	4%	3%	-11%
Cc1ccccc1OCC(=O)Nc1ccc(Cc2ccncc2)cc1	u	18µM*	1%	u	u
Cc1ccc2c(=O)cc(CSc3ccccc3)[nH]c2c1C	x	x	x	x	1%[46 µM]
CN(C)c1nc(Cl)nc(N(C#N)CCOc2ccccc2)n1	x	x	x	14µM*	-7%[46 µM]
CC(=O)OCc1nc2sc3c(c2c(=O)[nH]1)CCCC3	3	-3%	3%	u	-5%
COC(=O)c1ccc(C(NC(=O)OCc2ccccc2)/C(=C/[C@@H](C)C(=O)NCc2ccc(OC)c(O)c2)c2cccnc2)cc1 (stereo partly drawn)	x	-17%	-3%	-5%	x
COc1ccc(-n2ncc3c(NC(C)(C)CO)ncnc32)cc1	x	x	x	x	-10%[46 µM]
CCN1C(=O)CC(Sc2ccccc2C(=O)O)C1=O (stereo not drawn)	u	1%	-4%	0%	0%
CCOC(=O)NCc1ccc(Cl)c(Cl)c1	u	2%	-1%	6%	2%
S=c1[nH]nc(-c2cccnc2)n1C1CCCCC1	-15	-13%	-3%	-1%	-18%
COc1ccc(-n2cc(C(=O)OCc3ccc(Cl)cc3)c3ccccc3c2=O)cc1	x	x	x	x	-4%[46 µM]
CCCOc1ccc(-c2nn(-c3ccccc3)cc2/C=C2\SC(N)=NC2=O)cc1C	7	10µM*	-2%	-7%	-7%
CCN(CC)C(=O)C(=O)c1cn(CC(=O)N2CCc3ccccc3C2)c2ccccc12	x	x	x	0.71µM*	x
SMILES	PNC inhibitor	HPGD block	ALOX12 inhib	ALDH1A1 block	Lamin A splicing
COC(=O)C/C=C/[C@@H](C)[C@@H](/C=N/O[C@H](C)c1cn([C@@H]2COC[C@H]2O)nn1)NS(=O)(=O)c1ccc(C)cc1	107	-5%	-2%	-7%	-2%
CCn1nc(C)c2c(-c3ccccc3)cc(=O)n(C(C)C(=O)Nc3cccc(F)c3)c21 (stereo not drawn)	x	x	x	x	28%[46 µM]
O=C(O)c1ccc(-c2ccccc2C(F)(F)F)o1	1	-7%	-2%	5%	-1%
COc1ccc(Cl)cc1NC(=O)Cn1cc(C(=O)c2ccncc2)c(=O)c2cc(C)ccc21	x	x	x	x	-2%[46 µM]
Cc1ccc(C)c(NC(=O)CSc2nc(=O)n(CCN(C)C)c3c2CCC3)c1	x	x	x	x	5%[46 µM]
COc1ccc(OC)c(NC(=O)CSc2nnc(-c3ccco3)n2-c2ccc(C(=O)O)cc2)c1	u	u	-22%	25µM*	-7%
Cc1[nH]c2ccccc2c1C(=O)CSC(=S)N(C)C1CCCCC1	u	-7%	-3%	u	u
CS(=O)(=O)c1ccc2nc(NC(=O)Oc3ccccc3)sc2c1	10	-21%	1%	3.2µM*	-3%
CCC(=O)Nc1cc(C(C)C)c(O)cc1C	-15	1%	-3%	9%	-2%
CC(=O)Nc1ccccc1O	71	-6%	0%	6%	-12%
C=CCn1c(SCC(=O)NCc2ccc3c(c2)OCO3)nnc1-c1cccnc1	x	x	x	4%	18%[46 µM]
CCc1nnc(NC(=O)c2cccc(S(=O)(=O)N(C)c3ccccc3)c2)s1	21	28µM*	-1%	-26%	4%
COc1cc(NC(=O)c2ccccc2)c(OC)cc1NC(C)=O	3	4%	0%	-8%	-11%
Cc1ccc(NC(=O)c2ccc(Br)o2)cc1S(=O)(=O)N(C)C	x	x	x	14µM*	-24%[46 µM]
CCOc1ccc(N(C)S(=O)(=O)c2ccc3[nH]cc(C(=O)NCC4CCCO4)c(=O)c3c2)cc1 (stereo not drawn)	u	14µM*	-12%	-19%	u
C#CCCCO/N=C1/C[C@@H](O)[C@@H](O)[C@@H]2[C@@H]3C(=O)N(Cc4ccc5c(c4)OCO5)C(=O)[C@H]3CC[C@@H]12	x	x	x	-3%[13.5 µM]	x
COc1ccc(CCNC(=O)CSc2nnnn2-c2ccccc2OC)cc1OC	25	-10%	1%	0.28µM*	-5%
O=C(CN1CCSCC1)c1c[nH]c2ccccc12	u	-8%	1%	u	-4%
O=C(NNc1cccc(Cl)n1)Nc1cccc(C(F)(F)F)c1	42	-17%	-2%	20µM*	u
COc1ccc(NC(=O)CSc2ncccc2C(=O)O)cc1OC	x	x	x	x	0%[46 µM]
CC1(C)CC(=O)c2c(oc3cc4c(cc23)OCO4)C1	x	2.5µM*	u	7.9µM*	x
O=C(COC(=O)c1ccc(O)cc1)NCc1ccc2c(c1)OCO2	x	x	x	-4%	12%[46 µM]
CC(C)CC1C(C#N)=C(N)SC(N)=C1C#N	u	32µM*	-24%	3.5µM*	-6%
O=C(N/N=C/c1ccc(N2CCCCC2)o1)C(O)(c1ccccc1)c1ccccc1	u	32µM*	-4%	u	5%
CN(C)c1ccc(C(=S)NC2CCCCC2)cc1	x	x	x	3.5µM*	11%[46 µM]
Cc1ccc(C(=O)Nc2cccc(C(=O)NCc3ccccc3)c2)cc1	29	-17%	-1%	0%	u
Cc1ccc2ncccc2c1NS(=O)(=O)c1ccccc1	-16	-7%	-15%	32µM*	u
